# Experimental data from PubChem BioAssay.
# Active and inactive are the calls of the source.
# Tests used:
# [1] = A549 cell viability effects, profiling panel, calcein-AM fluorescence, 48 h, basal (AID 1162); details: higher = more signal
# [2] = adipocyte viability effects, profiling panel, cell-based, 3T3-L1 adipocytes, calcein-AM fluorescence, 48 h, basal (AID 1163); details: 3T3-L1 adipocytes viability, higher = more signal
# [3] = HepG2 cell viability effects, profiling panel, calcein-AM fluorescence, 48 h, basal (AID 1164); details: higher = more signal
# [4] = MM1S cell viability effects, profiling panel, calcein-AM fluorescence, 48 h, basal (AID 1165); details: higher = more signal;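 note: viability of MM1S multiple myeloma cells under basal unstimulated conditions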
# [5] = basal RPMI8226 viability, no added stimulus, profiling panel, cell-based, calcein-AM fluorescence, 48 h, PK04 Diversity Set (AID 1166); details: RPMI8226 myeloma viability, higher = more signal;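 note: cells grown under basal conditions without added stimulus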
# [6] = basal HepG2 mitochondrial membrane potential changes, profiling panel, cell-based, JC-1 fluorescence, 24 h, 100 nL compound (AID 1167); details: higher = more signal
# [7] = basal 3T3-L1 adipocyte mitochondrial potential changes, profiling panel, cell-based, JC-1 fluorescence, 3T3-L1 adipocytes, 24 h, 100 nL compound (AID 1168); details: JC-1 mitochondrial fluorescence, higher = more signal, called active from +8 up or from −8 down
# [8] = basal RPMI8226 mitochondrial membrane potential changes, profiling panel, cell-based, JC-1 fluorescence, 24 h, 100 nL compound (AID 1169); details: RPMI8226 myeloma, JC-1 mitochondrial potential fluorescence, higher = more signal
# [9] = basal MM1S mitochondrial membrane potential changes, profiling panel, cell-based, JC-1 fluorescence, 24 h, 100 nL compound (AID 1170); details: higher = more signal
# [10] = A549 lung cancer cell viability effects, profiling panel, resazurin fluorescence, 24 h, PK04 Diversity Set (AID 1171); details: higher = more signal, called active from +8 up or from −8 down
# Note: test concentration not given here.
SMILES,z-score [1],z-score [2],z-score [3],z-score [4],z-score [5],z-score [6],z-score [7],z-score [8],z-score [9],z-score [10]
[N-]=[N+]=NCc1ccccc1[C@@H]1OC(c2ccc(OCCCO)cc2)=N[C@]1(Cc1ccccc1N=[N+]=[N-])C(=O)N1CCCCC1,-0.135,-0.843,0.461,-2.31,-3.75,0.913,-0.922 (inactive),-1.19,-2.04,-0.484 (inactive)
COCC(=C=CC[C@@H](O)c1ccc(OCCO)cc1)CCO,1.46,0.376,0.875,0.676,0.786,1.32,0.87 (inactive),-0.756,-1.1,1.12 (inactive)
COc1cccc(/C=C(\C#N)C(=O)Nc2c(C)n(C)n(-c3ccccc3)c2=O)c1,2.14,1.12,1.01,-0.485,0.101,0.778,0.159 (inactive),0.505,-0.535,-0.589 (inactive)
C=C(COC)/C(=C/C[C@@H](OC(=O)c1ccncc1)c1ccccc1OCCO)c1cc(C(=O)OC)ccc1OC,2.37,-0.193,-0.11,-3.29,-1.63,1.35,-1.04 (inactive),-0.735,-1.9,0.314 (inactive)
CCOC(=O)C1=CCN(S(=O)(=O)c2ccc(C)cc2)C1c1ccccc1 (stereo not given),-0.973,-0.205,-0.535,-0.455,-1.21,-1.62,-0.804 (inactive),0.443,-0.583,0.739 (inactive)
Cc1nc2cc(Br)ccc2c(=O)n1Cc1cccc(O)c1,-0.508,-0.396,0.454,-0.301,0.244,-0.0434,1.62 (inactive),-0.536,-0.432,0.246 (inactive)
COCCCNC(=O)[C@@]1(c2ccc([N+](=O)[O-])cc2)CC(=O)N(C(C)C)[C@@H]1c1ccc(CO)cc1,1.12,1.22,0.603,0.105,0.243,-0.0251,-0.612 (inactive),-0.795,-1.28,0.985 (inactive)
C[C@]1(C(=O)NCC(F)(F)F)c2ccccc2C(=O)N(Cc2ccccc2)[C@H]1c1ccc(CO)cc1,-0.431,-0.2,0.57,-0.503,0.514,1.97,0.113 (inactive),0.824,-1.07,0.0906 (inactive)
CO[C@H]1O[C@H](CO)[C@@H](OC(=O)Nc2ccc(C#N)cc2)[C@@H]2OC(=O)[C@H](Cc3cccc(Br)c3)C/C=C/C[C@@H](Cc3cccc(Br)c3)C(=O)O[C@@H]12,1.31,0.685,1.29,-1.71,-0.487,1.73,1.74 (inactive),-0.579,-0.935,-2.28 (inactive)
COC(=O)[C@@]1(Cc2ccc(F)cc2)[C@H]2c3cc(C(=O)N4CCCC4)n(C)c3C[C@H]2CN1C(=O)c1ccccc1,-0.893,0.502,-0.429,-1.63,-1.01,1.29,-1 (inactive),-0.392,-0.206,1.13 (inactive)
CN(C)CCCCNC(=O)[C@H]1C[C@H]2C(=O)N[C@@H](CCCC[N+](C)(C)C)C(=O)N2[C@H]1c1ccc(O)cc1,-0.0568,0.29,-0.172,-0.178,0.733,-0.445,-0.763 (inactive),-0.101,-0.203,0.625 (inactive)
CN1C(=O)C2C=CC(C(O)c3ccc(F)cc3)N(NC(=O)OC(C)(C)C)C2C1=O (stereo not given),-0.834,-0.528,0.0643,-2.82,-0.0542,-0.8,-0.517 (inactive),0.247,1.3,-1.18 (inactive)
C=C(C)[C@@H]1CC=C(C(O)C2C=CC3C(=O)N(c4ccccc4)C(=O)C3N2Nc2ccc(C#N)cc2)CC1 (stereo not given in full),-0.391,-0.575,0.166,-0.331,0.0001,-2.47,-2.61 (inactive),-0.671,-0.641,-0.31 (inactive)
CN(C)C(=O)[C@@]1(Cc2ccccc2)COC(c2ccc(OCCCO)cc2)=N1,0.0581,-0.538,-0.0485,-1.22,0.726,-0.455,-0.384 (inactive),0.0953,-1.17,-0.193 (inactive)
CCOC(=O)C1=C[C@@H](C(C)(C)C)N(S(=O)(=O)c2ccc(C)cc2)[C@H]1c1cccc(Cl)c1,-2.79,-0.192,-2.64,-2.77,-4.21,5.38,0.318 (inactive),-1.14,-2.3,-1.12 (inactive)
CC1CC/C=C\[C@H]2OC34C=CCN(CCN5CCOCC5)C(=O)[C@H]3N(C(C)CO)C(=O)[C@@H]4C2C(=O)O1 (stereo not given in full),0.956,-0.491,1.2,1.29,-0.143,0.602,0.225 (inactive),0.0954,-0.722,-0.387 (inactive)
COc1cc(CO)cc(I)c1O[C@H]1C=C(C(=O)NCCO)C[C@@H](NCC2CCCCC2)[C@@H]1O,1.31,0.13,0.407,-0.235,0.893,1.25,-0.328 (inactive),-0.561,-1.5,0.258 (inactive)
CCOC(=O)C[C@H]1[C@H](OC(=O)c2ccc(-c3ccccc3)cc2)[C@@H](NC(=O)CC(C)C)c2cc(OCCCO)ccc2N1C(=O)c1ccccc1,-0.426,-0.257,-0.0915,-1.17,-0.672,1.32,-0.679 (inactive),0.983,0.33,-0.719 (inactive)
CN1C(=O)C2C=CC(C(O)c3cc(C(F)(F)F)cc(C(F)(F)F)c3)N(Nc3ccccc3)C2C1=O (stereo not given),-1.53,-1.36,-0.78,-0.239,-0.683,-1.09,-0.551 (inactive),-0.222,0.333,0.672 (inactive)
NC(=O)[C@@H]1[C@H]2C(=O)O[C@H](c3ccccc3)[C@H](c3ccccc3)N2[C@H](c2ccc(OCCO)cc2)[C@@]12C(=O)Nc1ccc(C#CCCO)cc12,-0.0173,-0.387,1.17,-0.929,0.698,-0.704,-0.391 (inactive),-0.323,-0.939,-0.65 (inactive)
C=CC1c2cc(O)c(OC)cc2CCN1Cc1ccc([N+](=O)[O-])o1 (stereo not given),0.654,-0.187,-0.143,-0.429,0.413,-0.22,0.362 (inactive),-0.0931,0.877,0.0283 (inactive)
CS(=O)(=O)CCOC(=O)C1=CC(CCCO)=CC(C2CC2)N(Cc2cccc(OC(F)(F)F)c2)C=C1C(=O)OCCS(C)(=O)=O (stereo not given),0.78,0.751,0.572,-2.98,-1.18,1.92,-0.374 (inactive),-0.34,-0.0798,0.538 (inactive)
Cc1ccc(S[C@]2(C(=O)NCC(C)C)CC(=O)N(C3Cc4ccccc4C3)[C@@H]2c2ccc(CO)cc2I)cc1,0.168,-0.492,-0.455,-2.37,-2.6,-0.534,-0.233 (inactive),-0.107,-1.76,-0.105 (inactive)
[N-]=[N+]=Nc1ccccc1C[C@@]1(C(=O)O)N=C(c2ccc(OCCCO)cc2)O[C@@H]1c1ccccc1N=[N+]=[N-],-0.404,-0.115,-0.36,-2.44,-2.44,-2.37,-0.74 (inactive),-0.56,-0.739,0.13 (inactive)
C#C[C@@H](CC)O[Si](C#CCCCC#N)(C(C)C)C(C)C,-0.533,-0.87,-0.168,-3.16,-0.501,-0.626,0.117 (inactive),-0.45,-1.73,-0.0413 (inactive)
CCCNC(=O)[C@@]1(Sc2ccc(C)cc2)CC(=O)N(C(C)C)[C@@H]1c1ccc(CO)cc1I,0.505,0.49,-0.658,-2.65,-2.09,0.632,-0.769 (inactive),-0.919,-1.02,-0.0866 (inactive)
C=C(COC)C(=O)CC[C@H](OC(C)=O)c1ccc(OCCO)cc1,-0.522,1.72,-0.974,-2.6,-0.887,0.692,-0.213 (inactive),-0.0964,1.3,0.0933 (inactive)
COc1ccc(C#Cc2ccc3c(c2)[C@]2(C(=O)N3)[C@H](C(=O)Nc3nc4ccccc4s3)[C@H]3C(=O)O[C@H](c4ccccc4)[C@H](c4ccccc4)N3[C@@H]2c2ccccc2OCCO)cc1,0.609,1.61,0.211,-0.708,-0.451,-2.79,3.69 (inactive),-1.03,-1.27,-0.801 (inactive)
